Active and inactive are the calls of the source. How the source made its calls: active means hit-call score of the fitted dose curve at least 0.9, where 1 is the maximum; inactive means score below 0.9.

The first assay can be described thus: CEETOX_H295R_OHPREG: CeeTox H295R High-throughput Steroidogenesis Assay for OH-Pregnenolone (OHPREG) (AID 2283434). To be noted: actives raise or lower the signal. In outline: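 H295R, 10 uM forskolin pre-stim 48 h; test chemical 48 h, 0.1% DMSO final. MTBE extraction, reverse-phase C18 HPLC-ESI+ MS/MS of medium. Gain/loss vs DMSO; viability by MTT in same wells.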
The term AC50 denotes the concentration giving half of the maximal activity seen. Turning to `CC(=O)N1CCN(c2ccc(OC[C@H]3CO[C@](Cn4ccnc4)(c4ccc(Cl)cc4Cl)O3)cc2)CC1`, the AC50 is 1.42 µM (active). For the compound `CCCCCCCCN(C)CCCCCCCC`, the outcome was inactive. Take `Cc1cc2c(cc1C(F)(F)F)N(C(=O)Nc1ccc(Oc3cccnc3C)nc1)CC2`: the AC50 was 0.495 µM (active). On to `OC12N=C(c3ccccc3)SC1Cc1cc(Cl)ccc12` (stereo not drawn), for which the outcome was inactive. Regarding `Cc1ccc2oc(CN(Cc3ccccc3)C(=O)Nc3c(F)cc(F)cc3F)c(-c3ccc(Cl)cc3)c2c1`, the outcome was inactive. In the case of `Clc1ccccc1C(c1ccccc1)(c1ccccc1)n1ccnc1`, the AC50 was 0.00809 µM (active).

With `CC(C)(c1cc(Br)c(O)c(Br)c1)c1cc(Br)c(O)c(Br)c1`, the compound was classed as inactive. Turning to `NC(=O)c1nc(-c2cccc(-c3cc(F)ccc3OCC(F)(F)C(F)(F)F)c2)n[nH]1`, the call was inactive.

Take `COc1cccc([C@H](O)C2CCN(CCc3ccc(F)cc3)CC2)c1OC`: the AC50 was 1.81 µM (active). For `CO[C@H]1/C=C/O[C@@]2(C)Oc3c(C)c(O)c4c(O)c(c(/C=N/N5CCN(C)CC5)c(O)c4c3C2=O)NC(=O)/C(C)=C\C=C\[C@H](C)[C@H](O)[C@@H](C)[C@@H](O)[C@@H](C)[C@H](OC(C)=O)[C@@H]1C`, the result was inactive. For `C[C@]12CC[C@@H]3c4ccc(O)cc4CC[C@H]3[C@@H]1CCC2=O`, the half-maximal activity concentration (AC50) was 1.6 µM (active). Regarding `CC(C)(C)c1cc(/C=C2\SC(N)=NC2=O)cc(C(C)(C)C)c1O`, the result was inactive.

A short description of the next assay: CEETOX_H295R_OHPROG: CeeTox H295R High-throughput Steroidogenesis Assay for OH-Progesterone (OHPROG) (AID 2283435).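 On AC50: human adrenal H295R cells primed 48 h with 10 µM forskolin; 17alpha-hydroxyprogesterone secreted into medium measured by HPLC-MS/MS.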 To be noted: actives raise or lower the signal. In short, it runs like this:
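Steps: seed H295R cells and adhere overnight; stimulate with 10 uM forskolin for 48 h; replace with chemical-containing medium (0.1% DMSO) for 48 h; extract medium with MTBE; quantify 17alpha-hydroxyprogesterone by reverse-phase C18 HPLC-MS/MS against a 7-point curve.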
On to `CC(=O)N1CCN(c2ccc(OC[C@H]3CO[C@](Cn4ccnc4)(c4ccc(Cl)cc4Cl)O3)cc2)CC1`, for which the AC50 is 0.49 µM (active).

As to `CCCCCCCCN(C)CCCCCCCC`, the half-maximal activity concentration (AC50) is 50 µM (active).

For `Cc1cc2c(cc1C(F)(F)F)N(C(=O)Nc1ccc(Oc3cccnc3C)nc1)CC2`, the half-maximal activity concentration (AC50) is 0.591 µM (active). `OC12N=C(c3ccccc3)SC1Cc1cc(Cl)ccc12` (stereo not drawn): the result was inactive. As for `Cc1ccc2oc(CN(Cc3ccccc3)C(=O)Nc3c(F)cc(F)cc3F)c(-c3ccc(Cl)cc3)c2c1`, the half-maximal activity concentration (AC50) is 4.83 µM (active). `Clc1ccccc1C(c1ccccc1)(c1ccccc1)n1ccnc1`: the AC50 was 0.0684 µM (active). Still for that read-out and setting: next, `CC(C)(c1cc(Br)c(O)c(Br)c1)c1cc(Br)c(O)c(Br)c1`: 4.41 µM (active). For the compound `NC(=O)c1nc(-c2cccc(-c3cc(F)ccc3OCC(F)(F)C(F)(F)F)c2)n[nH]1`, the compound was classed as inactive. Regarding `COc1cccc([C@H](O)C2CCN(CCc3ccc(F)cc3)CC2)c1OC`, the AC50 is 19.7 µM (active). For `CO[C@H]1/C=C/O[C@@]2(C)Oc3c(C)c(O)c4c(O)c(c(/C=N/N5CCN(C)CC5)c(O)c4c3C2=O)NC(=O)/C(C)=C\C=C\[C@H](C)[C@H](O)[C@@H](C)[C@@H](O)[C@@H](C)[C@H](OC(C)=O)[C@@H]1C`, the result was inactive. Consider `CC(C)(C)c1cc(/C=C2\SC(N)=NC2=O)cc(C(C)(C)C)c1O`, for which the concentration at half-maximal activity (AC50) was 0.67 µM (active).

Values taken from PubChem BioAssay (EPA / NIEHS).
